Data as given in PubChem BioAssay AID1851 (National Center for Advancing Translational Sciences (NCATS), 2009).
The whole screen tested about 16,000 compounds, of which about 2,600 (16%) were called active. About 20% were inconclusive and are not listed. Not all results are given here. Values without a mark were called inactive. Calls come from the whole dose curve; as a rule, active = well fitted curve in the direction sought with a large enough effect; inconclusive = small, poorly fitted or top-dose-only effect, or effect the other way; inactive = no such curve, though single readings can be large or run the other way.

Each compound was assayed against Cytochrome P450 2D6 (Homo sapiens) (UniProt P10635) (assay: Cytochrome panel assay with activity outcomes). Conditions: recombinant CYP, pro-luciferin dealkylation, luminescence, p450-cyp2d6; series mostly up to 57.1 µM.
Chain of Cytochrome P450 2D6 (Homo sapiens) (P10635 whole entry, looked up): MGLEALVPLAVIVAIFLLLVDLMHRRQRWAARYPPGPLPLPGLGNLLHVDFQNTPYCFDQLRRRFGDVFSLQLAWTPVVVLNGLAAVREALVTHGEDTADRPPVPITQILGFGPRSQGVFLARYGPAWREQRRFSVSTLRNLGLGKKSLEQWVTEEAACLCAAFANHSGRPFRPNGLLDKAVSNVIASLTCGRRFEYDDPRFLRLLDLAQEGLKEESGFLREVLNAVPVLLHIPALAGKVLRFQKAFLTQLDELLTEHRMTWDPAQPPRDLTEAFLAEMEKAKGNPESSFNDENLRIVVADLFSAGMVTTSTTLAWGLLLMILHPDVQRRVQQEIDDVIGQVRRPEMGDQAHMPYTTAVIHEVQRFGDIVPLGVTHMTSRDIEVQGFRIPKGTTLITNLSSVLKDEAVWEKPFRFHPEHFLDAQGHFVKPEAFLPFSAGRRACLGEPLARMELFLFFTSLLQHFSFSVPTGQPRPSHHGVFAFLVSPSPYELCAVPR
% is set by controls: 0 for no effect and ±100 for the full control effect.

Structure (SMILES) | activity, negative = inhibition | AC50
CCNc1ncc2nc(-c3ccc(Cl)cc3)c(=O)n(C[C@H]3CCCO3)c2n1 | – | inactive
COc1cc(C2C(C(=O)c3cccs3)=C(O)C(=O)N2Cc2ccco2)cc(OC)c1OC (stereo not drawn) | – | inactive
Cc1ccc(-c2ccc(CCC(=O)O)n2CC2CCCO2)cc1 (stereo not drawn) | – | inactive
O=C(NCCN1CCCCC1)c1ccc(I)cc1 | – | 10 µM (active)
COc1cccc(-c2ccc3ncnc(NCc4cccnc4)c3c2)c1 | – | 10 µM (active)
O=C(Nc1ccc(F)cc1)c1ccc(-n2ccnc2)nc1 | – | 0.178 µM (active)
COC(=O)c1sc2ccccc2c1-n1cccc1C(=O)C(=O)Nc1ccc(Cl)cc1 | – | inactive
Cc1onc(-c2c(F)cccc2Cl)c1C(=O)N[C@@H]1C(=O)N2[C@H]1SC(C)(C)[C@H]2C(=O)O | 16.2% [at 11.4 µM] | –
NC(=O)C[C@H](N)C(N)=O | -0.87% [at 11.4 µM] | –
CCOC(=O)c1cnc(-n2nc(C)cc2C)nc1NCCO | – | inactive
CO[C@H]1COC(=O)[C@H](C)NC(=O)C/C=C\[C@@H](C)[C@@H](NS(=O)(=O)c2ccc(C)cc2)COC(=O)[C@H](OCc2ccccc2)/C=C\[C@@H]1C | -11.2% [at 11.4 µM] | –
Cc1ccc(NC(=O)Nc2ncccc2C)cc1 | – | inactive
CC/C=C\CC[C@H](O)C1=CCCCC1=O | 0.601% [at 11.4 µM] | –
Cc1ccc(NC(=O)c2sccc2SCc2cccc(C(F)(F)F)c2)cc1 | – | inactive
Cc1ccc[n+](CC(=O)c2cc3ccccc3oc2=O)c1 | – | inactive
COc1ccc(CCNC(=O)COC(=O)c2cnc(C)cn2)cc1 | – | inactive
O=C(O)/C=C/c1cn(-c2ncc(C(F)(F)F)cc2Cl)c2ccccc12 | – | inactive
COc1ccccc1C1=NOC(COC(=O)c2ccc3ccccc3n2)C1 (stereo not drawn) | – | inactive
CCN1CCN(C(=O)C2c3cc(OC)c(OC)cc3C(=O)N3CCc4ccccc4C23)CC1 (stereo not drawn) | – | inactive
CC1(C)OC(=O)NC1=O | – | inactive
CCC(C)NC(=O)C1CC(c2ccc(OC)cc2)=NO1 (stereo not drawn) | – | inactive

Structure (SMILES) | activity, negative = inhibition | AC50
COc1ccc(C2=NOC(C(=O)Nc3ccc(C(C)=O)cc3)C2)cc1OC (stereo not drawn) | – | inactive
COc1ccc(O[C@H]2C=C[C@@H](c3ccccc3)O[C@H]2CO/N=C2/c3cc(OC)ccc3O[C@@H](c3cccc(OC)c3)[C@H]2O)cc1 | -21.5% [at 11.4 µM] | –
CC(=O)c1c(N2CCC(C(N)=O)CC2)nc(=S)n(-c2ccccc2)c1C | – | inactive
CN(C)CCCc1c2ccccc2nc2ccc(Cl)cc12 | – | 1.58 µM (active)
O=C(Nc1cccc(F)c1)/C(=C\c1ccco1)NC(=O)c1cccs1 | – | inactive
CCOC(=O)N1CCC(NC(=O)CCC(=O)N2CC(C)Oc3ccc(C)cc32)CC1 (stereo not drawn) | – | inactive
CC(C)c1ccc2nc3sc(C(=O)N4CCc5ccccc5C4)c(N)c3cc2c1 | – | inactive
FC(F)(F)c1ccccc1-c1ccc2ncnc(NCc3cccs3)c2c1 | – | 10 µM (active)
CN1C(=O)C[C@H](c2ccccc2)C1=O | – | inactive
CCOc1cc2[nH]c(=S)n(CCC(=O)N3CCc4ccccc4C3)c(=O)c2cc1OCC | – | inactive
COCCn1c(=O)c(-c2cccs2)nc2cnc(N3CCNCC3)nc21 | – | inactive
N#CC(c1ccccc1F)(c1ncc(C(F)(F)F)cc1Cl)N1CCOCC1 (stereo not drawn) | – | inactive
COCCn1c(=O)c(CCc2ccccc2)nc2cnc(OC)nc21 | – | inactive
Cc1ccc(C2NC(c3ccc(C)cc3)C(C)C(=NO)C2C)cc1 (stereo not drawn) | – | 0.562 µM (active)
CC(C)NNC(=O)c1ccncc1 | – | inactive
CC(C(=O)Nc1cccnc1)N1C(=O)C2C3C=CC(C3)C2C1=O (stereo not drawn) | – | inactive
Fc1ccc2c(c1)C(c1ccncc1)=NNC(c1ccc(Cl)cc1)=N2 | – | 0.398 µM (active)
CN(C)Cc1ccccc1-c1cncnc1NCc1cccnc1 | – | 6.31 µM (active)
O=C(Nc1cc(Sc2ccccn2)cc([N+](=O)[O-])c1)c1ccc([N+](=O)[O-])cc1 | – | inactive
C=CCNC(=O)c1ccc(-c2nc(-c3ccc(Cl)c(Cl)c3)cs2)cc1 | – | inactive
COc1cc(=O)n(C)c2c(OC[C@@H](O)C(C)(C)O)cccc12 | – | inactive

Structure (SMILES) | activity, negative = inhibition | AC50
CN(C)CCCN=c1c2ccccc2n(C)c2[nH]c(=O)n(C)c(=O)c12 | 13.4% [at 11.4 µM] | –
O=C(Nc1nc2ccccc2n1CCN1CCCCC1)C1CCCCC1 | – | 4.47 µM (active)
CC(Cc1ccccc1)NC(=O)CSc1nc2nc3c(cc2c(=O)n1-c1ccccc1)COC(C)(C)C3 (stereo not drawn) | – | inactive
O=C(O)[C@H]1CCCC[C@@H]1C(=O)Nc1nc2ccccc2[nH]1 | -3.05% [at 11.4 µM] | –
CN(C)c1ncc2nc(-c3ccccc3)c(=O)n(Cc3ccc(F)cc3)c2n1 | – | inactive
COCCNc1nc(-c2ccccc2CN(C)C)nc2ccccc12 | – | 12.6 µM (active)
CCOc1cc(C2CC(=O)c3c(ccc4ccccc34)N2)ccc1O (stereo not drawn) | – | inactive
Cc1nc(S(=O)(=O)N2CCOCC2)c(C#N)c(C)c1Cl | – | inactive
O=C(OCn1nnc2ccccc2c1=O)c1cccnc1 | – | inactive
CC(C)c1cccc2cc3c(nc12)-c1cccc(=O)n1C3 | – | inactive
Cn1c(N/N=C/c2c[nH]c3ccccc23)nc2ccccc21 | – | 7.94 µM (active)
O=C(NOC(=O)c1cc(Br)ccc1Cl)c1cccs1 | – | inactive
Cn1c(=O)oc2cc(S(=O)(=O)NCCC(=O)N3CC=C(c4ccccc4)CC3)ccc21 | – | inactive
Cc1csc(NC(=O)CNS(=O)(=O)c2cccs2)n1 | – | inactive
O=C(N/N=C1/C[C@@H](O)[C@@H](O)[C@@H]2[C@@H]3C(=O)N(Cc4ccc5c(c4)OCO5)C(=O)[C@H]3CC[C@H]12)OCc1ccccc1 | -16.9% [at 11.4 µM] | –
CSc1cccc(NC(=O)OC2CCCCCCCCCCC2)c1 | 10.7% [at 11.4 µM] | –
COc1ccc(NC(=O)N(C2CCCCC2)C(C)c2cccnc2)c(OC)c1 (stereo not drawn) | – | inactive
CCN(CC)CCNc1ccc(CO)c2sc3ccccc3c(=O)c12 | – | 5.01 µM (active)
Cc1cc(C)cc(NC(=O)C/C(N)=N/O)c1 | – | inactive
C=C1CC[C@H](O)C/C1=C/C=C1\CCC[C@]2(C)[C@H]1CC[C@H]2[C@@H](C)/C=C\[C@@H](C)C(C)C | – | inactive
Cn1c(=O)c2[nH]c(CCCc3ccc([N+](=O)[O-])cc3)nc2n(C)c1=O | -15.3% [at 11.4 µM] | –
